# Measured values as given in ChEMBL document CHEMBL3988442, “University of Dundee, Small-Polar-MMV Screening Library” (2021).
# For some assays here: Entries with a potency or affinity are not part of this list.
# Tests used:
# Parameters in all cases: scale not given: direction of the effect not stated beside the values
# [1] = biological target: Protein translocase subunit SecA (Escherichia coli (strain K12)) (UniProt P10408); test: Assay to Identify E. coli SecA ATPase Inhibitors; format: functional; settings: 30 µM
# [2] = biological target: T1, Ubiquitin-activating enzyme e1, putative (Leishmania donovani (strain BPK282A1)) (UniProt E9BSI1); test: Leishmania donovani Ubiquitin Activating Enzyme (LdE1); format: functional; settings: 30 µM
# T1 sequence (whole entry): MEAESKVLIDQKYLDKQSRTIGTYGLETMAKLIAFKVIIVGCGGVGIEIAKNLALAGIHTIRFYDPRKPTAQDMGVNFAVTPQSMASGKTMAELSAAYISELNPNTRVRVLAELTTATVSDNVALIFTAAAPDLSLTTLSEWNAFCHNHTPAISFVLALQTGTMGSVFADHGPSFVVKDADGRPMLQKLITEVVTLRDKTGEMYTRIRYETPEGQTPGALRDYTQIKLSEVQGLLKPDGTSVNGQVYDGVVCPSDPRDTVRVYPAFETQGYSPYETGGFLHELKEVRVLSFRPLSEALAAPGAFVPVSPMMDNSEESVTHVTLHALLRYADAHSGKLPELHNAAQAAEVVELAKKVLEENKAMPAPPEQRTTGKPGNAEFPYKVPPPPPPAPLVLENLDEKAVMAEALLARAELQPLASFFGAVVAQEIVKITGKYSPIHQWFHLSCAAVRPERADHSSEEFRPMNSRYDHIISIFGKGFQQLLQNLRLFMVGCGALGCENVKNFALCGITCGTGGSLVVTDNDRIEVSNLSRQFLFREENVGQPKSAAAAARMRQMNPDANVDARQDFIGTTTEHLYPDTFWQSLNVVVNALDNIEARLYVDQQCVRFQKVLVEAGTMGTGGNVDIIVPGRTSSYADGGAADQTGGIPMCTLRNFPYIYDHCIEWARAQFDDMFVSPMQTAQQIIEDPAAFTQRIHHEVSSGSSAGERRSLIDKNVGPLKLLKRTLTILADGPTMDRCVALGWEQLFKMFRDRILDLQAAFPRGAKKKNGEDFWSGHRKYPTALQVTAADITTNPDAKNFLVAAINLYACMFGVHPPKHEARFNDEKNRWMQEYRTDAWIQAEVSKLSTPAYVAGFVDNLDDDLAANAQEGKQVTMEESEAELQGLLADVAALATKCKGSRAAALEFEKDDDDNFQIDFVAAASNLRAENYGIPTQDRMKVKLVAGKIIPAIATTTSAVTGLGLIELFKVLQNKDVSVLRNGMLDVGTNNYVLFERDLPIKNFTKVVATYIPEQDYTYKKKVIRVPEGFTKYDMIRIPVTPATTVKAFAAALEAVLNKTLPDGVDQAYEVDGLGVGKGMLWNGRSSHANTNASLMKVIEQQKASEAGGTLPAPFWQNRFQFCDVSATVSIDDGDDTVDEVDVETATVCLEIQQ
# [3] = biological target: AMP-activated protein kinase, AMPK (Homo sapiens) (UniProt P54646+O43741+P54619+Q9UGJ0+Q9Y478+Q13131+Q9UGI9); test: AMP-dependent Kinase enzyme assay. An in vitro enzyme assay that detects ADP turnover that is directly proportional to AMPK activity. This uses naive AMPK that is activated during the assay with MK-8722; format: functional; settings: 30 µM
# [4] = biological target: Sialic acid-binding Ig-like lectin 9 (Homo sapiens) (UniProt Q9Y336); test: Hs-Siglec9 ALPHAscreen SOP 20170721; settings: 10 µM
# Trypanosoma cruzi = test: Trypanosoma cruzi phosphomannomutase and mannose-1-phosphate guanylyltransferase assay; format: functional; settings: 10 µM
# [5] = biological target: T2, Arginase-2, mitochondrial (Homo sapiens) (UniProt P78540); test: in vitro enzyme assay to detect the production of urea directly proportional to the activity of Arginase II; format: functional; settings: 33.3 µM; further: in the data most compounds retested in dose-response had high values
# T2 sequence (whole entry): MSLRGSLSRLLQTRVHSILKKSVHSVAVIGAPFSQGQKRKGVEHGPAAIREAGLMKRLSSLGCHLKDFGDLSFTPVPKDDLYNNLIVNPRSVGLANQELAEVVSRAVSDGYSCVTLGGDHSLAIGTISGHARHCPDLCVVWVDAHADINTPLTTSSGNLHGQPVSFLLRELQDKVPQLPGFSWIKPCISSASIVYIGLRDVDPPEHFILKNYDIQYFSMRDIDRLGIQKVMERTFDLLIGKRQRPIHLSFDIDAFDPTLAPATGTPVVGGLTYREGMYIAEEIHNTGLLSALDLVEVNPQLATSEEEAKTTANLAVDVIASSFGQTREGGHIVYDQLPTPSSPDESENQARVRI
# [6] = biological target: T3, Proteasome subunit beta (Trypanosoma cruzi) (UniProt O96673); test: Trypanosoma cruzi proteasome chymotrypsin-like activity (TcProtChymo) assay.; further: in the data most compounds retested in dose-response had high values; format: functional; settings: 9.37 µM
# T3 sequence (whole entry): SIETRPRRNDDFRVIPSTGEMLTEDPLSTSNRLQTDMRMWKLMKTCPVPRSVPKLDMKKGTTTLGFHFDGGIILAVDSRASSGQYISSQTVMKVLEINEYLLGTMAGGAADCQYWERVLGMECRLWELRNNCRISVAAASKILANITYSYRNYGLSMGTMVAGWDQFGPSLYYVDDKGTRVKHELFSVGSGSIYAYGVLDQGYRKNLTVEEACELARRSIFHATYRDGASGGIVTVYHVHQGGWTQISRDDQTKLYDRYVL
# Homo sapiens = species: Homo sapiens; test: To identify inhibition of the IFN signalling (Jak-Stat) pathway via expression of an eGFP reporter gene under the control of an IFN-stimulated response element (ISRE) containing MxA promoter.; format: functional; settings: 30 µM
# [7] = biological target: T4, Tyrosyl-tRNA synthetase, putative (Trypanosoma cruzi (strain CL Brener)) (UniProt Q4DSP6); test: Trypanosoma cruzi tyrosyl tRNA synthetase (TcYRS) _High Tyrosine SOP; format: functional; settings: 30 µM; further: in the data most compounds retested in dose-response had high values
# T4 sequence (whole entry): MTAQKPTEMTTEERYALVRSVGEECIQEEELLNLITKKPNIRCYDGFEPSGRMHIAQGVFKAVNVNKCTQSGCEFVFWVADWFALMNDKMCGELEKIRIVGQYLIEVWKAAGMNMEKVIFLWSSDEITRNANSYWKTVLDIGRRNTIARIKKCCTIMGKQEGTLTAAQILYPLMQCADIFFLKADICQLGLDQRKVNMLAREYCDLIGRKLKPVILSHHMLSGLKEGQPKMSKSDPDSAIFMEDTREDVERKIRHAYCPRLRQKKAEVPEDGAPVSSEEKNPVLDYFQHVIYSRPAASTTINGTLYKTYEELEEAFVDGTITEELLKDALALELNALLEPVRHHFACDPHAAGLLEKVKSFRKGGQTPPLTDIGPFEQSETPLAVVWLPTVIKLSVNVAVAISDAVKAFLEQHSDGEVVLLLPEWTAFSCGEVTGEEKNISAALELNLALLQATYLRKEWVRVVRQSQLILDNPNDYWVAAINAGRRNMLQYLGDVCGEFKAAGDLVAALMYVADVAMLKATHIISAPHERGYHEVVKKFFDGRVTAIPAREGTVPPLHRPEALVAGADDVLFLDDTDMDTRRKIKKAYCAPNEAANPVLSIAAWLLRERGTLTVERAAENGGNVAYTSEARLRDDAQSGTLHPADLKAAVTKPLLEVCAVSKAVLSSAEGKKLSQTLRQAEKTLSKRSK
# [8] = biological target: T4, Tyrosyl-tRNA synthetase, putative (Trypanosoma cruzi (strain CL Brener)); test: Trypanosoma cruzi tyrosyl tRNA synthetase (TcYRS) SOP; format: functional; settings: 30 µM
# [9] = biological target: Chromo domain-containing protein 1 (Saccharomyces cerevisiae (strain ATCC 204508 / S288c) (Baker's yeast)) (UniProt P32657); test: ScCHD-1 Enzyme Inhibition Assay; format: functional; settings: 30 µM; further: in the data most compounds retested in dose-response had high values
# Chromo domain-containing protein 1 (Saccharomyces cerevisiae (strain ATCC 204508 / S288c) (Baker's yeast)), sequence (P32657 whole entry, the tested form may be a part): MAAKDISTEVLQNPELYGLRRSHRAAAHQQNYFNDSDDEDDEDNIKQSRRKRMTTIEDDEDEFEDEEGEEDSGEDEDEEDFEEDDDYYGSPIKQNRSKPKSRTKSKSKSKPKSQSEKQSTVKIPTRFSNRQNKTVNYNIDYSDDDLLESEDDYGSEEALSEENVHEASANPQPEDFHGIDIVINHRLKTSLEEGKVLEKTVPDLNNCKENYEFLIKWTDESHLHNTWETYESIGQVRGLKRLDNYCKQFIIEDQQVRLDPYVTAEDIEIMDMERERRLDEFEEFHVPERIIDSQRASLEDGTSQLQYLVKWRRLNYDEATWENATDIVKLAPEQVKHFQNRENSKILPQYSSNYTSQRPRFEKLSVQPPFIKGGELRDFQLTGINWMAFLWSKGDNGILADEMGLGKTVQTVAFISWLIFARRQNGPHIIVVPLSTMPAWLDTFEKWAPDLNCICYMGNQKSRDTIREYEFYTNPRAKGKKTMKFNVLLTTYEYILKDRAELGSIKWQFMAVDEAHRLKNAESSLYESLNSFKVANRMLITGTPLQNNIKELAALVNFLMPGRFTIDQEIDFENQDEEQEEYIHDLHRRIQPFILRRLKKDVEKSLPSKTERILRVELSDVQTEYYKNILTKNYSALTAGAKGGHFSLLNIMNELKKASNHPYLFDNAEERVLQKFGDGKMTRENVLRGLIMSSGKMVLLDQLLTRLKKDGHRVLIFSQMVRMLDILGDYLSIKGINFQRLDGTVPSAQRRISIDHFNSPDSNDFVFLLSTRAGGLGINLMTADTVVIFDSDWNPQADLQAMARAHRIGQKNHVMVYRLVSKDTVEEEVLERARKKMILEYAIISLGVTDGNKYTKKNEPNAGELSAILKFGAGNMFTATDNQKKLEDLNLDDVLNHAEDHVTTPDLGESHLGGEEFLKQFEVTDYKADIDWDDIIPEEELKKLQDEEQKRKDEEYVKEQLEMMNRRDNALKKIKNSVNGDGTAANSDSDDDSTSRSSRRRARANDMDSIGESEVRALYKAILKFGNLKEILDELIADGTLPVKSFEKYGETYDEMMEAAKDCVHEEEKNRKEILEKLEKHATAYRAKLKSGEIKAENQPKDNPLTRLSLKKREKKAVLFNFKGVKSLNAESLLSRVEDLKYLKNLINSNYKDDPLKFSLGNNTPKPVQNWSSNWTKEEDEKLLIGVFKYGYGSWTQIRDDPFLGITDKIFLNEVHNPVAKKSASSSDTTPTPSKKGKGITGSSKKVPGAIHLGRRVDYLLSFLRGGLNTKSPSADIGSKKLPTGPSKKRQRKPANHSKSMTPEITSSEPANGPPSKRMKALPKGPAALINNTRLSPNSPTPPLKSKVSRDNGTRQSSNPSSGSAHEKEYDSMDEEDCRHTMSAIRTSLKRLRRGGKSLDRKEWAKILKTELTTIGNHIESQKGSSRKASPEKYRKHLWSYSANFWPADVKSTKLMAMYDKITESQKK
# Sialic acid-binding Ig-like lectin 9 (Homo sapiens), sequence (Q9Y336 whole entry): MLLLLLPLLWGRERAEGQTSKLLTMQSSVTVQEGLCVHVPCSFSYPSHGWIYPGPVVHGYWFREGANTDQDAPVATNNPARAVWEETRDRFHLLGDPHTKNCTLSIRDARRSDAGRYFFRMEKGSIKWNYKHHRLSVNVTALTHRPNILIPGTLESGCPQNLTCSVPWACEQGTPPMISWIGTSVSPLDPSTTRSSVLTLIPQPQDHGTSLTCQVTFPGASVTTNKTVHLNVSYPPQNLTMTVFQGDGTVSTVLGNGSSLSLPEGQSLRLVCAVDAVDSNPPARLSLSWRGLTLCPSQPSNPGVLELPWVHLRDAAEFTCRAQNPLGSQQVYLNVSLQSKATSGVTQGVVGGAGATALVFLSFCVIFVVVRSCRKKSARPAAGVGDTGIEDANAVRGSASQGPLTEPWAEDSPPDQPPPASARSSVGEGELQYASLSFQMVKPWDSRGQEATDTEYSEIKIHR
# Protein translocase subunit SecA (Escherichia coli (strain K12)), sequence (P10408 whole entry): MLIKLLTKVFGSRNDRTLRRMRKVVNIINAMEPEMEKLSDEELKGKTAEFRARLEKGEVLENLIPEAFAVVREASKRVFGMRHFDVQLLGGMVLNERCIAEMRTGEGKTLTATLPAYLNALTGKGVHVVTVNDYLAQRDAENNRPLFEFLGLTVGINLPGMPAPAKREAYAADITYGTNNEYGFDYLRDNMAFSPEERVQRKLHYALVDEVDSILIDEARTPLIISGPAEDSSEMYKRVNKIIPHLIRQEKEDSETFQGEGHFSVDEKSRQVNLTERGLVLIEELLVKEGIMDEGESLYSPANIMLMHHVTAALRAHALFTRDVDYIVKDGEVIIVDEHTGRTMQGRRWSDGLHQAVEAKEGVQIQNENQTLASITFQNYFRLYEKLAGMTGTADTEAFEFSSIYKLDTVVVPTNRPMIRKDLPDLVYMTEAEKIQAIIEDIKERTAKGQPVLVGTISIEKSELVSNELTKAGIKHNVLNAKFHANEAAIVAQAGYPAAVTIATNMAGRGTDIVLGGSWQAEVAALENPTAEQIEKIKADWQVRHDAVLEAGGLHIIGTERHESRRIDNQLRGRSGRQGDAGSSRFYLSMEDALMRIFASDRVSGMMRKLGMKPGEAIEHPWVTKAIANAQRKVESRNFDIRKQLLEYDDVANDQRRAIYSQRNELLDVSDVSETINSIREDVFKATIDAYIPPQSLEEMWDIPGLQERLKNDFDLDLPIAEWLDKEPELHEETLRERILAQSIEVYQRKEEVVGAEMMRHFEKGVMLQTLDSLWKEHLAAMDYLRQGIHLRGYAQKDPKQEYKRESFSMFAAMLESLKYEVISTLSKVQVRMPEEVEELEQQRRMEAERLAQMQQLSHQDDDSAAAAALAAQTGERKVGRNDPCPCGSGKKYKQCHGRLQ
Structure (SMILES),Percent Effect [1] [%],Percent Effect [2] [%],Percent Effect [3] [%],Percent Effect [4] [%],Percent Effect (Trypanosoma cruzi) [%],Percent Effect [5] [%],Percent Effect [6] [%],Percent Effect (Homo sapiens) [%],Percent Effect [7] [%],Percent Effect [8] [%],Percent Effect [9] [%]
CC(C)c1nc(CN2CCCCC2)cs1,-4.24,-5.2,15.4,0.118,-0.686,-0.632,-1.54,47.1,-2.86,-2.35,0.144
CN(C)c1cc(CNC(=O)c2ccc(F)cc2F)ccn1,-4.79,28.6,-1.46,10.4,5.62,-1.78,8.11,8.43,5.83,24.4,-9.26
Cc1ccc(C(=O)N2CCn3cc(CN(C)Cc4ccco4)nc3C2)o1,2.2,0,3.27,0.0829,-4.24,3.23,3.13,0.489,1.06,3.85,105
CC(CNC(=O)Nc1ccc(N(C)C)nc1)Cn1cccn1 (configuration not stated),-4.28,4.17,-13.8,-3.22,-3.21,3.09,13.7,-15.8,-3.16,2.56,-3.32
COc1ccc2c(ccn2CCC(=O)O)c1,-6.14,4,-3.9,-8.49,-8.45,-7.22,6.1,21.8,3.17,-5.13,-7.85
Cc1c[nH]cc1C(=O)N1CCN(Cc2nc(C(C)C)no2)CC1,-5.12,8.11,-5.14,9.52,-3.81,-2.77,-3.05,17.2,2.97,11,1.56
COCCN1C(=O)[C@]2(CC[C@@H]3CN(C(=O)NCC(C)C)C[C@@H]32)N=C1C,1.47,5.33,-2.77,-5,5.41,-49.3,5.3,-20.3,1.04,0,-4.55
O=C(c1cccc(CNS(=O)(=O)c2ccccc2F)c1)N1CCCC1,-3.56,15.6,1.76,3.25,2.25,0.21,5.25,24.1,5.71,18.8,-5.99
C[C@H](O)CNC(=O)c1cnc(-c2ccccc2)nc1O,-3.97,10.8,-6.61,24.9,4.83,19.1,11.7,-5.82,2.65,17.1,-9.28
CN(CCNC(=O)NCc1ccncc1)C1CCCC1,-0.694,-5.41,-4.53,1.79,-3.3,0.401,-6.31,7.43,1.48,-1.24,2.18
O=C(NCC1CC1)[C@H]1CC[C@@H]2[C@@H](CCN2Cc2ccoc2)O1,-9.56,16.2,-3.1,26,4.99,3.23,4.72,-7.7,4.3,6.17,-12.2
COc1ccc(C2(CNC(C)c3nnc(C)o3)CCCCC2)cc1 (configuration not stated),-1.33,-8.11,-8.86,6.11,8.69,-4.76,6.03,5.78,0.529,0,0.233
CN1CCCC1CNC(=O)CCCOc1ccc(F)cc1 (configuration not stated),-1.24,0,7.48,11.7,4.7,-3.83,0.835,-4.13,4.41,7.32,-3.92
O=C(c1cnccn1)N1CCc2ncnc(-c3cccnc3)c2CC1,-5.31,2.67,-1.38,-1.29,0.386,-43.5,6.33,-9.47,0,5,-3.12
c1ccc(CCN2CCN(c3ccc4nncn4n3)CC2)nc1,-3.09,5.2,9.47,7.22,-4.49,3.56,3.72,21.7,2.91,7.32,-0.331
O=C1CC2(CCN(CC3CC3)C2)CN1c1cccc(F)c1 (configuration not stated),-0.129,10.8,-7.34,0.348,-3.81,1.24,4.38,-6.1,3.23,11.1,-0.923
COCC1Cn2nnc(-c3cnn(C)c3)c2CN1Cc1ccco1 (configuration not stated),-2.03,2.7,-7.24,5.87,1.37,23.8,9.72,-17.4,11.9,15.8,-5.92
COCCC(=O)N1C[C@@H]2COC[C@]2(COCc2cccnc2)C1,-1.17,13,1.86,-1.48,-14.7,12.3,12,17.3,-1.06,8.97,-8.34
Cc1cc(C)cc(-c2ccc(CC3(C(=O)O)CCOCC3)cc2)c1,-8.77,-4.05,12.1,-1.64,-3.95,-3.48,1.25,18,-20.4,-37.7,-2.15
Cc1cccnc1CNc1cc(N2CCCC2CO)ncn1 (configuration not stated),-2.07,2.6,-9.88,14.4,2.25,-3.56,8.11,11.7,2.91,9.76,-6.83
Cc1nn(C)c(C)c1C1CCCN1C(=O)c1cc[nH]n1 (configuration not stated),-3.64,3.8,5.29,4,-4.41,-1.07,5.49,10.6,-1.04,7.59,7.31
c1ncn(CC2CCCCN2Cc2csc(C3CCCC3)n2)n1 (configuration not stated),-2.71,-5.2,-0.0278,1.89,9.55,-1.42,6.93,11.4,10.7,19.5,66.7
